# Source: PubChem BioAssay
# Calls of active or inactive are those of the source.
# Key:
# [1] = anti-His antibody binders, primary screen, artefact control for SMM control protein annotation, biochemical, small-molecule microarray, 635 nm fluorescence (AID 1128); settings: anti-His Alexa647 antibody binding, higher = more signal;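 note: score merges feature fluorescence with signal-to-noise for each printed compound spot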
# [2] = system: Human papillomavirus type 1a E7 protein (residues 1-88); experiment: HPV1a E7 small-molecule binders, primary screen, biochemical, small-molecule microarray, residues 1-88, 635 nm (AID 1129); settings: small-molecule microarray binding, fluorescence 635 nm; higher = more signal
# [3] = target: Focal adhesion kinase 1 (Homo sapiens) (UniProt Q05397); experiment: small-molecule microarray binders of FAK, primary screen, biochemical, 635/667 nm fluorescence, BSA, DTT (AID 1130); settings: PTK2 binding, 635 nm fluorescence, higher = more signal;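 note: composite of spot emission at 667 nm and signal to noise over triplicate slides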
# Sequence of Focal adhesion kinase 1 (Homo sapiens) (Q05397 whole entry, looked up): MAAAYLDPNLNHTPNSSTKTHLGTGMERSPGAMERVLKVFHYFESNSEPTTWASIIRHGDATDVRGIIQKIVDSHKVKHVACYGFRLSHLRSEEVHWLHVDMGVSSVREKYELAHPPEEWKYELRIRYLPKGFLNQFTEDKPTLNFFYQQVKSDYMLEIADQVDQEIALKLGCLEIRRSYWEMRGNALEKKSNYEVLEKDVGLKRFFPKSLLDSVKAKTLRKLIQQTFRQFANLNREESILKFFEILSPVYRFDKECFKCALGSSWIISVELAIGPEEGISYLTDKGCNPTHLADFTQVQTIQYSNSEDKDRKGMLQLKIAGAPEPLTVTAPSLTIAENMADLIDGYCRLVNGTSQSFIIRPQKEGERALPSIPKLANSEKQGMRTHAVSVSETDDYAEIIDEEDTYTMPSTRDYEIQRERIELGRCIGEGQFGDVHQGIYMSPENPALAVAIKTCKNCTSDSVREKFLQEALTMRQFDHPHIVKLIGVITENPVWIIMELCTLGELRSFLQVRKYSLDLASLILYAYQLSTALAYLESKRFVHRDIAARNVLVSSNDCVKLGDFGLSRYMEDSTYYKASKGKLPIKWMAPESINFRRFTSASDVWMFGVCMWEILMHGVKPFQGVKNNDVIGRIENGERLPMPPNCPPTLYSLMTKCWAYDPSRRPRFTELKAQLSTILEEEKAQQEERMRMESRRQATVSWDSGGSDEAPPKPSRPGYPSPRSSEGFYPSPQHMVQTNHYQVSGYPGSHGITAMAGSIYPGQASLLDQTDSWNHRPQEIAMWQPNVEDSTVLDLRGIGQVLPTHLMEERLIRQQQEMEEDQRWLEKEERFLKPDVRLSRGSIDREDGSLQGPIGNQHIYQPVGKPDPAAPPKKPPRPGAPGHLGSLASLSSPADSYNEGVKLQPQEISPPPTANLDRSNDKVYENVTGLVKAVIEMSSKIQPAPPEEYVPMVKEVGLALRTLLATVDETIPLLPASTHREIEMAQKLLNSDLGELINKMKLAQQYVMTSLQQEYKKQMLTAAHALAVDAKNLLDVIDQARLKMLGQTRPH
# [4] = system: Fibrinogen (Alexa647-labelled); experiment: fibrinogen binders on compound microarrays, profiling panel, artefact control for SMM control-protein annotation, biochemical, small-molecule microarray, 635/667 nm fluorescence (AID 1131); settings: fibrinogen-A647 binding fluorescence, higher = more signal;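 note: z-score merges 667 nm fluorescence with per-spot signal-to-noise over triplicate slides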
# [5] = target: Follistatin (Homo sapiens) (UniProt P19883); experiment: follistatin binders on small-molecule microarrays, primary screen, biochemical, small-molecule microarray, 635/667 nm fluorescence (AID 1132); settings: FST binding, 635 nm fluorescence, higher = more signal
# Sequence of Follistatin (Homo sapiens) (P19883 whole entry, looked up): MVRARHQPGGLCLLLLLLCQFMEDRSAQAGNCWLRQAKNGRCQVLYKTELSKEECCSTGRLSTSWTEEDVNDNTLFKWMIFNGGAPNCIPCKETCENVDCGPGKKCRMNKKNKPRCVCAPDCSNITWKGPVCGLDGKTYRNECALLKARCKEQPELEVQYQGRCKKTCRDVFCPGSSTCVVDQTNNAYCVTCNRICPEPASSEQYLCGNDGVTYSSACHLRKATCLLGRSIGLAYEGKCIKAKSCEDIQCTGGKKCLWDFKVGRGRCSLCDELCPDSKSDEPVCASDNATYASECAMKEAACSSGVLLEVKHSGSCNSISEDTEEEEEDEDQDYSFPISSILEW
# [6] = target: Fibroblast growth factor 2 (Homo sapiens) (UniProt P09038); experiment: FGF2 binders on small-molecule microarrays, primary screen, biochemical, small-molecule microarray, 635/667 nm fluorescence (AID 1133); settings: small-molecule microarray binding, FGF2, fluorescence 635/667; higher = more signal
# Sequence of Fibroblast growth factor 2 (Homo sapiens) (P09038 whole entry, looked up): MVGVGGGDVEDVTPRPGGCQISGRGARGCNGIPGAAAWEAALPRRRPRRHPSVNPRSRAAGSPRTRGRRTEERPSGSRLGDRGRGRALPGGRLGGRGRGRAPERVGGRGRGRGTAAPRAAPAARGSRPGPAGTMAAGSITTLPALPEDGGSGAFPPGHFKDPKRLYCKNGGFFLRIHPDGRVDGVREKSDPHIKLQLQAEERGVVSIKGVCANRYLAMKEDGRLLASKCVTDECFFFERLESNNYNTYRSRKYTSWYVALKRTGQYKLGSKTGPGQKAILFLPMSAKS
# [7] = mitochondrial membrane potential change in A549 cells, profiling panel, cell-based, JC-1 fluorescence, basal, 24 h, 100 nL (AID 1138); settings: higher = more signal;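 note: A549 lung adenocarcinoma cells under basal conditions with no added stimulus; test concentration not given here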
# [8] = system: Lefty1; experiment: Lefty1 binders on small-molecule microarrays, primary screen, biochemical, small-molecule microarray, 635/667 nm fluorescence (AID 1139); settings: small-molecule microarray binding, fluorescence 635/667; higher = more signal
# [9] = system: wheat germ agglutinin (Triticum aestivum), Alexa647-labelled; experiment: wheat germ agglutinin binders on compound microarrays, profiling panel, artefact control for SMM control-protein annotation, biochemical, small-molecule microarray, 635/667 nm fluorescence (AID 1140); settings: WGA-A647 binding, 635 nm fluorescence, higher = more signal;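 note: score merges 667 nm feature emission with signal to noise over triplicate slides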
# [10] = target: Luciferin 4-monooxygenase (Photinus pyralis) (UniProt P08659); experiment: firefly luciferase enzyme inhibitors, primary screen, biochemical, luminescence, purified enzyme, 2006 set (AID 1141); settings: SteadyGlo luminescence, 30 min, higher = more signal, called active from +8 up or from −8 down;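 note: cell-free assay with purified firefly luciferase at 100 ng per well in PBS; test concentration not given here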
# Sequence of Luciferin 4-monooxygenase (Photinus pyralis) (P08659 whole entry, looked up): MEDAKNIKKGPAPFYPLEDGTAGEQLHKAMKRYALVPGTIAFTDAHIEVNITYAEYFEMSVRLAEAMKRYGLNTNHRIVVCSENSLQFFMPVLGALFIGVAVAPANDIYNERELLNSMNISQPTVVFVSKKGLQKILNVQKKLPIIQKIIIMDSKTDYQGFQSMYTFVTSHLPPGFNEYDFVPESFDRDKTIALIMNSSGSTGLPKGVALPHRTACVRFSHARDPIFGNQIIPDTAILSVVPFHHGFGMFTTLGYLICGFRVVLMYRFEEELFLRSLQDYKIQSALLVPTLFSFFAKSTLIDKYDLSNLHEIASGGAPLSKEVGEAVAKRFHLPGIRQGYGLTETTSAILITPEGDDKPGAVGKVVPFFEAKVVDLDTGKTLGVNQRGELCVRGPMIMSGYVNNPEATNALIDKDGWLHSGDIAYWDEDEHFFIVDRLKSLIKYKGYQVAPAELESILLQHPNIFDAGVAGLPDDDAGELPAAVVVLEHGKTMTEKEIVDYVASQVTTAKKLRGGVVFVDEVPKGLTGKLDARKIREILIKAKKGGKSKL
Structure (SMILES),composite z-score [1],composite z-score [2],composite z-score [3],composite z-score [4],composite z-score [5],composite z-score [6],z-score [7],composite z-score [8],composite z-score [9],z-score [10]
CCOc1cc(C(O)C2C=CC3C(=O)N(c4ccccc4)C(=O)C3N2Nc2ccc(C(C)C)cc2)ccc1O (stereo not given),1.72,1.23,0.543,0.963,1.03,0.0704,0.898,0.135,1.3,0.12 (inactive)
COc1ccccc1CN1C(=O)c2ccccc2[C@@]2(Cc3ccccc3N(CCCN(C)C)C2=O)[C@@H]1c1ccc(CO)cc1,0.583,-0.984,-0.0228,0.253,1.2,0.459,-0.202,0.647,-0.331,-0.278 (inactive)
COC(=O)c1c2oc(c1C(=O)OC)C(=O)N[C@@H](C(C)C)Cn1cc(nn1)C1(CCCCC1)NC(=O)N[C@H](CO)CC2,0.591,-0.159,-0.0947,0.209,0.515,1.58,2.2,0.102,0.0969,-1.3 (inactive)
C#CCN(C/C=C/c1ccccc1)[C@H](CO)c1ccccc1,-0.429,0.168,-0.0352,-0.213,0.495,0.444,-1.38,0.968,0.241,0.616 (inactive)
C[N+](C)(C)CCCC[C@@H]1NC(=O)[C@@H]2C[C@H](C(=O)NCCCCCN)[C@H](c3ccc(O)cc3)N2C1=O,2.08,1.05,0.0992,0.927,1.4,1.8,0.962,1.64,0.87,-1.26 (inactive)
C=CC1c2cc(O)c(OC)cc2CCN1Cc1cccc(OC(F)(F)F)c1 (stereo not given),1.33,0.167,0.408,-0.36,-0.0223,-0.43,-1.03,-0.145,1.01,0.454 (inactive)
C=C(/C(=C/C[C@H](OC(=O)c1ccncc1)c1ccc(OCCO)cc1)c1cc(C(=O)OC)ccc1OC)C(C)C,0.785,1,0.359,0.821,0.789,0.494,-0.228,0.546,0.681,-0.357 (inactive)
O=C1C2C=CC(C(O)C=Cc3ccc([N+](=O)[O-])cc3)N(Nc3ccccc3F)C2C(=O)N1c1ccccc1 (stereo not given),1.41,1.23,0.545,0.995,1.11,0.211,-0.607,0.522,1,-0.252 (inactive)
COC(=O)[C@@]1(Cc2ccccc2)[C@H]2c3cc(C(=O)N4CCCC4)n(Cc4ccc(O)c(OC)c4)c3C[C@H]2CN1C(=O)c1ccccc1,0.882,1.27,0.553,-0.685,0.284,-0.638,1.15,-0.0456,0.504,1.04 (inactive)
CC1CC/C=C\[C@H]2OC34C=CCN(Cn5nnc6ccccc65)C(=O)[C@H]3N(CCCCCO)C(=O)[C@@H]4C2C(=O)O1 (stereo not given in full),0.429,-1.48,-0.281,-2.26,-1.16,-1.69,0.114,-0.425,1.24,0.932 (inactive)
NC(=O)[C@@]1(Cc2ccccc2)N=C(c2ccc(OCCCO)cc2)O[C@H]1c1ccccc1,3.01,0.614,0.0867,0.648,0.62,0.686,0.184,-0.846,1.3,-1 (inactive)
CCCCCN1CC=CC23O[C@@H]4C=CCOC(=O)[C@@H]4[C@H]2C(=O)N(C(C)CO)[C@@H]3C1=O (stereo not given in full),-0.396,-0.669,0.174,-0.235,-1.12,-0.495,-0.197,-1.23,-0.383,0.101 (inactive)
CCCC[C@H]1C[C@@H]1[C@@H]1N(P(=O)(c2ccccc2)c2ccccc2)C[C@@](O)(c2ccccc2)CC12CC2,0.127,0.973,0.663,0.955,0.208,0.0514,-1.57,-1.06,0.727,2.35 (inactive)
Cc1ccc(S(=O)(=O)N2C[C@@H](C(=O)O)[C@H](Sc3ccccc3)C[C@H]2c2ccccc2)cc1,0.617,1.23,1.07,1.06,0.999,-0.194,-0.0335,0.697,1.03,1.88 (inactive)
COCCOC(=O)N1C(=O)[C@@]2(c3ccccc31)[C@H](C(=O)N1CCCCCCC1)[C@H]1C(=O)O[C@H](c3ccccc3)[C@H](c3ccccc3)N1[C@@H]2c1ccc(OCCO)cc1,3.77,1.35,4.71,1.04,1.58,1.88,-1.35,1.91,1.74,-0.255 (inactive)
CCCNC(=O)[C@@]1(Sc2ccc(C)cc2)CC(=O)N(Cc2ccccc2C(F)(F)F)[C@@H]1c1ccc(CO)cc1I,-0.132,0.934,0.0382,0.956,1.36,0.76,-0.722,0.849,0.28,0.262 (inactive)
CCCCN1CC=CC23O[C@@H]4/C=C\CCCOC(=O)C4[C@H]2C(=O)N(CCCO)[C@@H]3C1=O (stereo not given in full),2.36,-0.43,-0.226,-1.73,-0.98,-0.251,0.259,-0.0249,-0.151,0.633 (inactive)
CC(C)CNC(=O)[C@@]1(Cc2ccccc2I)c2ccccc2C(=O)N(Cc2ccccc2C(F)(F)F)[C@H]1c1ccc(CO)cc1,0.657,0.0788,-0.287,-0.105,-0.239,-0.217,-0.171,-0.639,0.34,0.654 (inactive)

Structure (SMILES),composite z-score [1],composite z-score [2],composite z-score [3],composite z-score [4],composite z-score [5],composite z-score [6],z-score [7],composite z-score [8],composite z-score [9],z-score [10]
O=C1C2C=CC(C(O)c3c(F)cccc3Cl)N(Nc3ccccc3F)C2C(=O)N1c1ccccc1 (stereo not given),0.236,1.23,0.631,0.926,1.09,0.793,0.353,-0.199,0.702,-0.059 (inactive)
CN1CCC(CCCO)=CC1c1cccs1 (stereo not given),-0.321,-0.902,-0.698,0.0141,-0.0163,0.184,0.391,0.118,-0.485,0.0421 (inactive)
COc1ccc([Si](C)(C)[C@@H]2[C@@H](CCn3cc([C@H](O)c4ccccc4)nn3)O[C@]3(C(=O)N(Cc4cccc(N5CCC5=O)c4)c4ccccc43)[C@H]2C)cc1,0.963,0.227,-0.285,0.119,1.15,1.06,2.21,0.0197,0.187,0.258 (inactive)
CCOC(=O)C[C@H]1[C@H](OC(=O)c2ccc(-c3ccccc3)cc2)[C@@H](NC(=O)c2ccccc2)c2cc(OCCCO)ccc2N1C(=O)c1ccc2ccccc2n1,0.241,1.06,0.426,0.836,-0.0321,-0.0974,-0.0602,-0.329,0.693,0.0119 (inactive)
CCCCC(O)C1C=CC2C(=O)N(C)C(=O)C2N1N1CCCCC1 (stereo not given),1.69,0.678,0.367,1.03,0.971,-0.331,-0.0954,0.412,1.19,0.452 (inactive)
CCN(CC)c1ccc(N2CC=CC34O[C@@H]5/C=C\CCC(C)OC(=O)C5[C@H]3C(=O)N(CCCCCO)[C@@H]4C2=O)cc1 (stereo not given in full),-0.117,-0.886,-0.336,-0.899,-0.614,-0.48,0.105,-0.978,0.208,-0.659 (inactive)
O=C1O[C@@H](c2ccccc2)[C@@H](c2ccccc2)N2[C@@H](c3ccccc3OCCO)[C@]3(C(=O)Nc4ccc(C#CC5(O)CCCCCC5)cc43)[C@@H](C(=O)N3CCN(c4ncccn4)CC3)[C@H]12,1.25,1.2,0.564,0.885,1.03,1.15,-0.758,0.62,0.742,-1.39 (inactive)
O=C1C2C=CC(C(O)c3ccc4c(c3)OCO4)N(Nc3ccc([N+](=O)[O-])cc3)C2C(=O)N1c1ccccc1 (stereo not given),1.29,0.978,-0.0123,0.293,0.225,-0.0036,-0.35,0.313,0.0897,0.382 (inactive)
COC(=O)c1c2oc(c1C(=O)OC)C(=O)NC1(CCCCC1)c1cn(nn1)C[C@H](Cc1ccccc1)NC(=O)N[C@H](CO)CC2,0.842,0.494,0.244,0.94,0.437,0.0141,0.304,0.609,0.831,0.893 (inactive)
C=CCNC(=O)[C@@H]1[C@H]2C(=O)O[C@H](c3ccccc3)[C@H](c3ccccc3)N2[C@H](c2ccc(OCCO)cc2)[C@@]12C(=O)N(C(=O)OCCOC)c1ccc(C#CCC(C(=O)OC)C(=O)OC)cc12,1.67,1.16,1.31,0.603,1.24,1.48,-1.18,0.991,1.05,-0.262 (inactive)
C[C@H]1C2[C@H](Cc3ccccc3)NC(=O)[C@]23C(=O)NCC(=O)N2CCC[C@H]2C(=O)NC/C=C/CCC/C=C/C3[C@@H]2O[C@]12C (stereo not given in full),0.295,-1.28,-0.502,-0.489,-0.0491,-0.0881,-0.979,-0.0374,-0.704,-0.44 (inactive)
NC(=O)N1C(=O)C2C(C1=O)C1C=C(CCCO)C2C(C2CC2)N1Cc1cc2c(cc1Br)OCO2 (stereo not given),1.06,-1.06,0.164,0.928,0.246,-0.407,0.158,0.969,0.847,-1.13 (inactive)
COCCCNC(=O)[C@@]1(CCS(=O)(=O)c2ccccc2)N=C(c2ccc(OCCCO)cc2)O[C@H]1c1ccccc1N=[N+]=[N-],0.328,1.25,-0.0191,1.02,1.3,0.786,-0.341,1.27,1.01,-8.3 (active)
CC=CC(O)C1C=CC2C(=O)N(C)C(=O)C2N1N(c1ccccc1)c1ccccc1 (stereo not given),0.573,-0.226,0.0652,0.241,0.803,-0.024,1.32,0.212,0.318,1.36 (inactive)
O=C1OCC=C[C@H]2OC34C=CCN(CCN5CCOCC5)C(=O)[C@H]3N(CCO)C(=O)[C@@H]4[C@@H]12 (stereo not given in full),0.15,-0.204,-0.133,0.368,0.597,-0.219,0.587,1.41,0.0315,-0.602 (inactive)
CCN(CC)c1ccc(N2CC=CC34O[C@@H]5C=CCOC(=O)[C@@H]5[C@H]3C(=O)N(CCCCCCO)[C@@H]4C2=O)cc1 (stereo not given in full),0.449,-0.202,-0.148,-1.57,-0.0283,-0.666,0.262,0.436,-0.0009,-3.88 (inactive)
CO[C@H]1O[C@H](CO)[C@@H](OC(=O)Nc2ccc(Br)cc2)[C@@H]2OC(=O)[C@H](Cc3cccc(Br)c3)C/C=C/C[C@@H](Cc3cccc(Br)c3)C(=O)O[C@@H]12,0.144,-0.122,0.2,-0.538,0.585,0.268,1.37,0.647,0.616,0.671 (inactive)
